The text below walks through data of PubChem BioAssay AID504848 (National Center for Advancing Translational Sciences (NCATS), 2011).

The structures appear in SMILES notation. The whole screen tested about 2,300 compounds, of which about 1,400 (61%) were called active. Roughly 29% stayed inconclusive and do not appear here. So high a share suggests a set chosen from earlier hits. This is one part of the list. Unmarked numbers belong to inactive results. Calls come from the whole dose curve; as a rule, active = well fitted inhibition curve with a large enough effect; inconclusive = small, poorly fitted or top-dose-only effect, or effect the other way; inactive = no such curve, though single readings can be large or run the other way.
% is set by controls: 0 for no effect and ±100 for the full control effect; potency is the fitted concentration of half-maximal effect.

This experiment is described as follows: Confirmation screen for delayed death inhibitors of the malarial parasite plastid, 96 hour incubation. Note: nearly all actives have a fitted effect of over 60% in size. The conditions noted are these: P. falciparum luciferase growth in erythrocytes; series mostly up to 28.7 µM; activity change, negative = inhibition: at the top concentration. The source says:
The goal of this screen is to discover new antimalarial compounds that act by inhibiting the development of the apicoplast in the malarial parasite Plasmodium falciparum. The biochemical processes that make this organelle essential for erythrocytic stage parasites are not well understood. However, antibiotics, such as azithromycin and tetracycline, which target the apicoplast translational machinery, have a potent antimalarial effect. […] We have developed a cell-based assay that measures parasite growth based on the expression of an integrated copy of a firefly luciferase reporter. To detect small molecules that cause this "delayed death phenotype, erythrocytes infected with the luciferase-expressing parasites were incubated with compounds for either one or two generations, corresponding to 48 and 96 hours, respectively. Compounds that inhibit parasite growth in the second generation, but not the first, should be enriched in antimalarials that target the apicoplast. Growth inhibition is detected by a decrease in luciferase activity. MLPCN Grant: R21 NS059500 Assay Provider: David Fidock and Eric Ekland, Columbia University Keywords: NIH Roadmap, MLPCN, MLI, MLSMR, qHTS, NCGC, qHTS, malaria, luciferase, viability
Four microliters of culture medium (RPMI 1640 with 0.5% w/v Albumax (GIBCO), 24 mM sodium bicarbonate and 10 ug/mL gentamycin) were dispensed by a Multi-drop Combi into white solid 1536-well plates (Grenier) and 23 nL compound was added by a pin tool. Four microliters of infected erythrocytes (2% hematocrit, 0.1% parasitemia final concentration) in culture medium were dispensed and the plates incubated for 96 hours at 37 C in 5% CO2. Two microliters of luciferase detection reagent was added and luminescence was detected by a ViewLux (PerkinElmer) reader
As for `COc1ccc2cc3cc(C(=O)N(C)C4CCCCC4)oc3nc2c1`, the Potency is 10 µM (active).
Same read-out and setting: the result for `CCOC(=O)C1CCCCN1Cc1cccc(OCc2ccccc2)c1` (centres undefined) reads 12.6 µM (active); that for `Cc1cc(=O)nc2c3ccccc3n(CC(=O)NCCC3=CCCCC3)n12`, 8.91 µM (active).
Take `COc1ccc(-c2cc(C(=O)Nc3cc(C)n(Cc4ccc(Cl)cc4)n3)no2)cc1OC`: the Potency is 0.316 µM (active).
As to `Cc1ccc(-c2cc(C(=O)N/N=C/C=C/c3ccco3)c3ccccc3n2)cc1C`, the Potency is 14.1 µM (active).
Take `CC1=CC(C)(C)N2C(=O)C3(NCCc4c3[nH]c3ccccc43)c3cc(C)cc1c32` (centres undefined): the Potency is 11.2 µM (active).
For the molecule `COc1ccccc1-c1coc2cc(OC(=O)N3CCOCC3)ccc2c1=O`, the “activity change, negative = inhibition” value is -2.61%.
Regarding `CC(C)(C)n1ncc2c(=O)n(Cc3ccccc3Br)cnc21`, the Potency was 12.6 µM (active).
On to `Cc1nc(SC(C)C(=O)NCC2CCCO2)c2cc(-c3ccccc3)sc2n1` (centres undefined), for which the Potency is 11.2 µM (active).
Consider `COc1ccc(OC)c(CNC(=O)c2ccc(C)c(NC(=O)C3=C(C)OCCS3)c2)c1`, for which the Potency was 10 µM (active).
With `COc1ccc(N(CC(=O)N/N=C/c2cccnc2)S(=O)(=O)c2ccccc2)c(OC)c1`, the Potency was 6.31 µM (active).
As to `CC(=O)c1ccc(N/N=C(/C(N)=O)C2=NC(C)(C)Cc3ccccc32)cc1`, the Potency was 6.31 µM (active).
As to `Cc1onc(-c2c(Cl)cccc2Cl)c1C(=O)N=C(N)N1CC(C)OC(C)C1` (centres undefined), the Potency was 7.08 µM (active).
For `COc1ccccc1OCC(=O)Nc1nc2c(s1)CCCC2`, the “activity change, negative = inhibition” value is 52.6%.
As to `O=C(/C=C/c1ccccc1O)c1ccco1`, the “activity change, negative = inhibition” value is -31.2%.
For the molecule `Cc1ccc(Cl)cc1Nc1nc(-c2sc(NC(=O)C(C)(C)C)nc2C)cs1`, the Potency is 2.82 µM (active).
On the same count and under the same terms, then `Cc1cccc(N2CCN(C3=NC(=O)C(Cc4ccccc4)S3)CC2)c1` (centres undefined), with 1.58 µM (active).
As for `COc1cnc(-c2ccccn2)nc1Oc1ccc(C(C)(C)C)cc1`, the Potency is 2.51 µM (active).
Still for that read-out and setting: the result for `Cc1nn(C(C)C(=O)Nc2ccccc2Cl)c(=O)c2nn(-c3ccccc3)c(C)c12` (centres undefined) reads 10 µM (active); that for `O=C(CSc1nc2nn(-c3ccccc3)c(=O)c-2c2n1CCCCC2)c1ccc(O)c(O)c1`, 11.2 µM (active); that for `COc1ccc(/C=C/C(=O)c2ccccc2)cc1Cn1nnc2ccccc21`, 6.31 µM (active).
For `CCOCCCn1c(C)nc2c(c1=O)c1nc3ccccc3nc1n2CCC1=CCCCC1`, the Potency was 3.16 µM (active).
As for `CCOc1ccc(S(=O)(=O)N2CCN(C(=O)CCOc3ccccc3C)CC2)cc1`, the Potency is 11.2 µM (active).
As to `O=C(c1ccc(OC2CCN(Cc3ccccc3OC(F)F)CC2)cc1)N1CCCC1`, the Potency is 2.51 µM (active).
In the case of `COc1ccc(CN2C(=O)c3ccccc3C2C(=O)NC2CCC(C)CC2)c(OC)c1` (centres undefined), the Potency was 7.08 µM (active).
On to `CCN(CC)CCn1c2c(c(SCC(=O)Nc3nc4ccccc4s3)nc1=O)CCCC2`, for which the Potency was 2 µM (active).
For `CSc1ccccc1NC(=O)CN1CCN(S(=O)(=O)c2ccccc2[N+](=O)[O-])CC1`, the Potency is 12.6 µM (active).
The same measure, in the same setting: the result for `Cc1c(-c2ccccc2)nc2ccccc2c1C(=O)Nc1ccncc1` reads 0.178 µM (active).
On the same count and under the same terms, then `COc1cccc(C(=O)/C=C/c2ccc(OCC#N)c(OC)c2)c1`, with 3.98 µM (active); and `Cc1oc(-c2ccccc2Cl)nc1CSCC(=O)N1CCCC1`, with 11.2 µM (active); and `CCOC(=O)CC(Nc1nc(N2CCOCC2)nc(N2CCOCC2)n1)c1ccccc1Cl` (centres undefined), with 3.98 µM (active).
Same read-out and setting: then `CCN(CC)CCC[C@H](C)Nc1ccnc2cc(Cl)ccc12`, with 0.501 µM (active); and `COc1ccc2[nH]c3c(NCCN(C(C)C)C(C)C)ncnc3c2c1`, with 3.98 µM (active).
With `C=CCOc1ccc(/C=C\c2nc(O)c([N+](=O)[O-])c(=O)[nH]2)cc1OC`, the Potency was 12.6 µM (active).
Consider `O=C(NCc1ccccn1)c1cc(-c2ccc(-c3ccccc3)cc2)nc2ccccc12`, for which the Potency is 15.8 µM (active).
The same measure, in the same setting: then `CC(C)(C)OC(=O)[C@H]1[C@H](c2ccc([N+](=O)[O-])cc2)C2(C(=O)c3ccccc3C2=O)C2c3ccccc3C=NN21` (some centres undefined), with 5.01 µM (active).
As to `Cc1ccc(C)c(-c2cc(C(=O)NNC(=S)NCC(C)C)c3ccccc3n2)c1`, the Potency is 11.2 µM (active).
Consider `CCOC(=O)C(Cc1ccccc1)C(=O)Nc1cccc2ccccc12` (centres undefined), for which the Potency was 5.01 µM (active).
With `Cc1c(C(=O)C(=O)N2CCCc3ccccc32)c2ccccc2n1C`, the Potency is 12.6 µM (active).
Turning to `CC(=O)N1CCc2cc(S(=O)(=O)NCCC(=O)N3CCN(c4ccccn4)CC3)ccc21`, the Potency is 7.94 µM (active).
Regarding `Cc1cccc(/C=C/C(=O)c2ccc(NC3=NCCCS3)cc2)c1`, the Potency is 11.2 µM (active).
Regarding `CCCCCCCOc1ccc(C2(C)NC(=O)NC2=O)cc1` (centres undefined), the Potency is 8.91 µM (active).
For `COc1cccc(NC(=O)CN2C(=O)NC3(CCCc4ccccc43)C2=O)c1` (centres undefined), the Potency is 3.98 µM (active).
As for `O=C(NCc1cccnc1)c1ccc(Cl)c(S(=O)(=O)N2CCOCC2)c1`, the Potency was 11.2 µM (active).
On to `Cc1noc(C)c1C(=O)Nc1nc(-c2ccc(F)cc2)cs1`, for which the “activity change, negative = inhibition” value was 8.57%.
Consider `O=S(=O)(c1ccc(Cl)c(NC(=S)N/N=C/c2ccc(O)cc2)c1)N1CCOCC1`, for which the Potency is 5.01 µM (active).
`O=C(C#Cc1ccccc1)Nc1cccc(F)c1`: the Potency is 1 µM (active).
Turning to `O=C(/C=C/c1cccnc1)c1ccc(O)cc1`, the Potency is 11.2 µM (active).
For `C=C[C@]1(C)C[C@@H](OC(=O)CSCCN(CC)CC)[C@]2(C)C(C)CC[C@]3(CCC(=O)[C@H]32)[C@@H](C)[C@@H]1O` (some centres undefined), the Potency was 2 µM (active).
In the case of `N=c1c2c3c(sc2ncn1Cc1ccccc1)CCCC3`, the “activity change, negative = inhibition” value is -12.3%.
Take `CCCCCCCn1c(=O)c(C(=O)OC)c(N)c2ccccc21`: the Potency was 6.31 µM (active).
For the molecule `Cc1nnc(N2CCCC(C(=O)NCc3cccc(F)c3)C2)c2nn(-c3ccccc3)c(C)c12` (centres undefined), the Potency was 12.6 µM (active).
With `CC1=Nc2cc(C(=O)N3CCCC3)ccc2Sc2ccc(C)cc21`, the Potency is 0.891 µM (active).
Consider `Cc1cccc(NC(=O)c2cn(-c3ccccc3)nc2-c2ccccc2)c1`, for which the Potency is 14.1 µM (active).
In the case of `CCOc1cc(/C=C/C(=O)Nc2ccc(C(=O)NCCN(CC)CC)cc2)ccc1OCC(C)C`, the Potency is 2 µM (active).
As for `CCOC(=O)C(=Cc1ccccc1OC)C(=O)OCC`, the Potency is 12.6 µM (active).
As for `CCCC(=O)NC(c1ccccc1)c1c(O)ccc2ccccc12` (centres undefined), the Potency is 4.47 µM (active).
Take `O=C(NCC1CCCO1)c1ccc(Cn2c(=S)[nH]c3ccccc3c2=O)cc1` (centres undefined): the Potency was 14.1 µM (active).
Consider `CCc1ccc(C(=O)NNc2ccc(C)c(Cl)c2)cc1`, for which the “activity change, negative = inhibition” value was -10.3%.
For the molecule `O=C(NC1CCCCC1)C(c1ccncc1)N(Cc1ccccc1)C(=O)c1ccc(-c2ccccc2)[nH]1` (centres undefined), the Potency was 3.98 µM (active).
On the same count and under the same terms, the result for `COCCN1CCCC(CNCc2cn(C)nc2-c2ccc(Oc3ccccc3)cc2)C1` (centres undefined) reads 7.08 µM (active).
Still for that read-out and setting: then `O[C@@H](c1cc(C(F)(F)F)nc2c(C(F)(F)F)cccc12)[C@H]1CCCCN1`, with 0.178 µM (active); and `Cc1c(OC(C)C(=O)N2C[C@H]3C[C@@H](C2)c2cccc(=O)n2C3)ccc2c3c(c(=O)oc12)CCC3` (some centres undefined), with 11.2 µM (active); and `Cc1ccc(-c2nnc(SCC(=O)N/N=C/c3cccs3)n2-c2ccc(C)cc2)cc1`, with 10 µM (active).
Turning to `CCC(=O)NCCc1cc2ccc(C)cc2[nH]c1=O`, the “activity change, negative = inhibition” value is 1.76%.
Regarding `Cc1cc(C(C)(C)C)cc(C)c1CCNC(=O)c1ccc[n+]([O-])c1`, the Potency is 12.6 µM (active).
As to `CC(=O)Oc1ccc(-c2csc(Nc3cccnc3)n2)cc1`, the “activity change, negative = inhibition” value was 3.42%.
Still for that read-out and setting: then `Cc1nc(-c2ccccn2)sc1C(=O)Nc1ccc(Cl)c(Cl)c1`, with -23%.
`c1ccc2c(c1)Nc1cc3ccccc3cc1S2`: the Potency was 3.98 µM (active).
On to `CSCCC(NC(=O)c1ccccc1Cl)C(=O)N1CCN(C(c2ccccc2)c2ccccc2)CC1` (centres undefined), for which the Potency was 3.98 µM (active).
Take `O=C(CCc1ccccc1)NNC(=O)c1ccccn1`: the Potency was 6.31 µM (active).
Consider `CCOc1ccccc1CNC(=O)c1cc2oc3ccccc3c2n1C`, for which the Potency is 12.6 µM (active).
As for `Cc1ccc(NC2=CC(=O)CC(C)(C)C2)cc1Cl`, the Potency is 12.6 µM (active).
`CCCNC(=O)c1nnsc1S(=O)(=O)c1ccc(Cl)cc1`: the “activity change, negative = inhibition” value is -8.29%.
Consider `CC(C)C(=O)N1CCN(c2ccc(NC(=O)c3ccc([N+](=O)[O-])o3)cc2)CC1`, for which the Potency was 4.47 µM (active).
Take `COc1cccc(NC(=O)c2ccc(CN3CCN(c4ccccc4)CC3)cc2)c1`: the Potency is 14.1 µM (active).
For `COc1ccc(NC(=O)Cc2ccc(Cl)cc2)cc1S(=O)(=O)N1CCCCC1`, the Potency is 14.1 µM (active).
As for `COc1ccc(CCNC(=O)C2CCN(S(=O)(=O)c3ccc(OC)c(OC)c3)CC2)cc1OC`, the Potency was 12.6 µM (active).
`CCNc1nc(NCC)n2c(SCC(=O)Nc3ccccc3F)nnc2n1`: the Potency was 11.2 µM (active).
Turning to `O=C(CC1Sc2ccccc2NC1=O)OCc1cc(=O)oc2cc(O)ccc12` (centres undefined), the Potency was 7.08 µM (active).
Regarding `COc1ccc(Cc2nc3ccc(C(=O)NCCc4ccccn4)cc3o2)cc1OC`, the Potency was 11.2 µM (active).
Regarding `CCOc1ccc(S(=O)(=O)Nc2cc(S(=O)(=O)N(CC)CC)ccc2N2CCCC2)cc1`, the Potency was 0.501 µM (active).
With `CC1(C)CCSC(/C=C/c2ccccc2)=N1`, the Potency was 6.31 µM (active).
Still for that read-out and setting: the result for `COc1ccccc1Nc1nnc(SCc2cc(=O)n3ccsc3n2)s1` reads 4.47 µM (active); that for `CCN1CCN(c2ncnc3c2c(-c2ccccc2)cn3-c2ccc(F)cc2)CC1`, 10 µM (active); that for `CSC1=NC(C)(C)C=C(/C=C/c2c(Cl)cccc2Cl)N1`, 10 µM (active).
With `O=C(CCCN1C(=O)/C(=C/c2cccs2)SC1=S)Nc1ccc(O)cc1`, the Potency is 7.08 µM (active).
Consider `COc1cc(CNC(=O)CCn2nc(C)c3c(C)n(-c4ccccc4)nc3c2=O)cc(OC)c1OC`, for which the Potency was 12.6 µM (active).
In the case of `Cc1ccc(Nc2nc(NCc3ccco3)c3ccccc3n2)cc1`, the Potency was 2 µM (active).
Consider `CC(C)NC(=O)NC(=O)COC(=O)c1ccccc1Oc1ccccc1`, for which the “activity change, negative = inhibition” value was -19.1%.
Take `O=C1C(=O)c2ccccc2C(O)=C1c1cccc([N+](=O)[O-])c1`: the Potency was 10 µM (active).
For `CCN1C(=O)c2ccccc2Sc2ccc(C(=O)NCCCN3CCCCC3)cc21`, the Potency was 10 µM (active).
With `O=C(O)CCc1ccc(-c2ccccc2)n1-c1ccc(C(=O)O)cc1`, the “activity change, negative = inhibition” value was 0.286%.
For the molecule `Cc1ccc(-c2nn(C(C)(C)C)c3ncnc(N)c23)cc1`, the Potency is 5.01 µM (active).
